Reference: the supplement of paper PMC7411640
Structures can show the parent of a compound that is named as a salt.

System: MDA-MB-468
Assay: phospho-S6 immunofluorescence (DAPI-normalised), per-plate z-score; higher = higher phospho-S6 signal (less pathway suppression)
Conditions: 24 h
Method: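 GPCR-targeted compound library (MedChemExpress HY-L006) tested on MDA-MB-468 PTEN-null TNBC cells in 384-well plates at 0.1, 1 or 10 uM, combined with vehicle, GDC0941 450 nM or lapatinib 1 uM, for 24 h. Phospho-S6 (S240/244) immunofluorescence normalised to DAPI and expressed as a per-plate z-score; values are the mean of biological triplicates.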

Compound | phospho-S6 immunofluorescence (z-score) (co-treatment: GDC0941 450 nM) | phospho-S6 immunofluorescence (z-score) (co-treatment: lapatinib 1 uM) | phospho-S6 immunofluorescence (z-score) (co-treatment: vehicle)
O=C(O[C@H]1C[N+]2(CCCOc3ccccc3)CCC1CC2)C(O)(c1cccs1)c1cccs1 [Aclidinium (Bromide)] (compound 10 µM) | 0.75 | 1.09 | -0.87
C[N+]1(C)[C@@H]2C[C@@H](OC(=O)[C@H](CO)c3ccccc3)C[C@H]1[C@@H]1O[C@@H]12 [Methscopolamine (bromide)] (compound 10 µM) | 0.05 | 0.43 | 0.6
Cc1c(C(=O)c2cccc3ccccc23)c2cccc3c2n1[C@H](CN1CCOCC1)CO3 [WIN 55,212-2 (Mesylate)] (compound 10 µM) | -2.24 | -0.84 | -3.25
CCN(CC)C(=O)c1ccc(C2=CC3(CCNCC3)Oc3cccc(O)c32)cc1 (compound 10 µM) | 0.32 | -0.78 | 0.88
Cc1cccc(C(C)c2c[nH]cn2)c1C (configuration not stated) [Medetomidine (hydrochloride)] (compound 10 µM) | 0.08 | 0.79 | 0.41
N#Cc1c(Oc2cccc(OS(=O)(=O)CCCC(F)(F)F)c2)cccc1C(F)(F)F (compound 10 µM) | -3.05 | -2.85 | -5.42
CN1[C@@H]2CC(O)C[C@H]1[C@@H]1O[C@@H]12 (some centres not stated) [Scopine (hydrochloride)] (compound 10 µM) | 1.05 | 0.28 | -1.09
Cc1cccc([C@H](C)c2c[nH]cn2)c1C [Dexmedetomidine (hydrochloride)] (compound 10 µM) | 0.32 | 0.38 | 1.08
COc1ccc2[nH]cc(C3=CCNCC3)c2c1 (compound 10 µM) | -0.19 | -2.58 | -0.11
COc1ccc(C(=O)c2c(C)n(CCN3CCOCC3)c3cc(I)ccc23)cc1 (compound 10 µM) | -3.18 | -1.01 | -3.47
CNCC(O)c1ccc(O)cc1 (configuration not stated) [Synephrine (hydrochloride)] (compound 10 µM) | 1.02 | 0.35 | 0.24
O=C(O[C@H]1C[C@H]2CC[C@@H](C1)[N+]21CCCC1)C(O)(c1ccccc1)c1ccccc1 [Trospium (chloride)] (compound 10 µM) | -0.76 | 0.26 | -1.07
COC(=O)C1=CCCN(C)C1 [Arecoline (hydrobromide)] (compound 10 µM) | 0.22 | 0.44 | 0.56
Oc1ccc2c3c1O[C@H]1c4[nH]c5ccccc5c4C[C@@]4(O)[C@@H](C2)N(CC2CC2)CC[C@]314 [Naltrindole (hydrochloride)] (compound 10 µM) | -1.12 | -5.41 | -1.21
